Data from PubChem BioAssay (NCATS).
For part of these data: Entries with a potency or affinity are not part of this list. The source made the active and inactive calls. Calls follow the shape of the full dose curve. Where a SMILES comes first, the peptide text is derived from it. Bridges are numbered along the chain shown (N, C = ends). [ ]: non-standard residue; d: D form. The star is where a group is joined. Dab(CH2SO3H) = N[C@@H](CCNCS(=O)(=O)O)C(=O)O; X1 = CC[C@@H](C)CCCCC(=O)*; Dab = NCC[C@H](N)C(=O)O

Tests used:
[1] = Ebola virus entry assay, blue channel fluorescence
[2] = Ebola virus entry assay, green fluorescence channel
[3] = Ebola virus entry assay, ratio channel readout

SMILES	outcome [1]	outcome [2]	outcome [3]	AC50 [1]
C[N+]1(C)[C@@H]2CC(OC(=O)C(O)(c3cccs3)c3cccs3)C[C@H]1[C@@H]1O[C@@H]12 (some centres undefined)	inactive	inactive	inactive	–
COc1cc([C@@H]2c3cc4c(cc3[C@@H](O[C@@H]3O[C@@H]5CO[C@@H](c6cccs6)O[C@@H]5[C@H](O)[C@@H]3O)[C@H]3COC(=O)[C@H]23)OCO4)cc(OC)c1O	inactive	inactive	inactive	–
C[C@@H]1O[C@@H](O[C@H]2CC[C@@]3(C)[C@H](CC[C@@H]4[C@H]3C[C@@H](O)[C@]3(C)[C@@H](C5=CC(=O)OC5)CC[C@]43O)C2)C[C@H](O)[C@@H]1O[C@H]1C[C@H](O)[C@H](O[C@H]2C[C@H](O)[C@@H](O)[C@@H](C)O2)[C@H](C)O1 (stereo in doubt)	–	inactive	inactive	1 µM (active)
Nc1nc(Cl)nc2c1ncn2[C@@H]1O[C@H](CO)[C@@H](O)[C@@H]1F	inactive	inactive	inactive	–
CO[C@H]1C=CO[C@@]2(C)Oc3c(C)c(O)c4c(O)c(c5c(nc6cc(C)ccn65)c4c3C2=O)NC(=O)/C(C)=C\C=C[C@H](C)[C@H](O)[C@@H](C)[C@@H](O)[C@@H](C)[C@H](OC(C)=O)[C@@H]1C	inactive	inactive	inactive	–
CN1CCN(C(c2ccccc2)c2ccc(Cl)cc2)CC1 (centres undefined)	–	inactive	inactive	12.6 µM (active)
C[C@@H]1O[C@@H]1P(=O)(O)O	inactive	inactive	inactive	–
CC[C@@H](C)CCCCC(=O)N[C@@H](CCNCS(=O)(=O)O)C(=O)N[C@H](C(=O)N[C@@H](CCNCS(=O)(=O)O)C(=O)N[C@H]1CCNC(=O)[C@H]([C@@H](C)O)NC(=O)[C@H](CCNCS(=O)(=O)O)NC(=O)[C@H](CCNCS(=O)(=O)O)NC(=O)[C@H](CC(C)C)NC(=O)[C@@H](CC(C)C)NC(=O)[C@H](CCNCS(=O)(=O)O)NC1=O)[C@@H](C)O (X1-[Dab(CH2SO3H)]T[Dab(CH2SO3H)][Dab][Dab(CH2SO3H)][dL]L[Dab(CH2SO3H)][Dab(CH2SO3H)]T; lactam 4-C)	inactive	inactive	inactive	–
